Results: PMC4336329 (PLoS ONE, 2015)
The whole screen tested about 310,000 compounds, of which about 14,000 (4.5%) showed an effect of 50% or more. The effect is printed as a negative number. This excerpt belongs to a sample that is enriched for strong results.

target: human ether-à-go-go-related gene (hERG) potassium channel (human, UniProt Q12809); test: primary screen, population patch clamp on CHO cells stably expressing hERG; higher = less effect of the substance
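Further: peak tail current of the secondary pulse compared with the same well before compound.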

Chain of human ether-à-go-go-related gene (hERG) potassium channel (Q12809 whole entry, looked up): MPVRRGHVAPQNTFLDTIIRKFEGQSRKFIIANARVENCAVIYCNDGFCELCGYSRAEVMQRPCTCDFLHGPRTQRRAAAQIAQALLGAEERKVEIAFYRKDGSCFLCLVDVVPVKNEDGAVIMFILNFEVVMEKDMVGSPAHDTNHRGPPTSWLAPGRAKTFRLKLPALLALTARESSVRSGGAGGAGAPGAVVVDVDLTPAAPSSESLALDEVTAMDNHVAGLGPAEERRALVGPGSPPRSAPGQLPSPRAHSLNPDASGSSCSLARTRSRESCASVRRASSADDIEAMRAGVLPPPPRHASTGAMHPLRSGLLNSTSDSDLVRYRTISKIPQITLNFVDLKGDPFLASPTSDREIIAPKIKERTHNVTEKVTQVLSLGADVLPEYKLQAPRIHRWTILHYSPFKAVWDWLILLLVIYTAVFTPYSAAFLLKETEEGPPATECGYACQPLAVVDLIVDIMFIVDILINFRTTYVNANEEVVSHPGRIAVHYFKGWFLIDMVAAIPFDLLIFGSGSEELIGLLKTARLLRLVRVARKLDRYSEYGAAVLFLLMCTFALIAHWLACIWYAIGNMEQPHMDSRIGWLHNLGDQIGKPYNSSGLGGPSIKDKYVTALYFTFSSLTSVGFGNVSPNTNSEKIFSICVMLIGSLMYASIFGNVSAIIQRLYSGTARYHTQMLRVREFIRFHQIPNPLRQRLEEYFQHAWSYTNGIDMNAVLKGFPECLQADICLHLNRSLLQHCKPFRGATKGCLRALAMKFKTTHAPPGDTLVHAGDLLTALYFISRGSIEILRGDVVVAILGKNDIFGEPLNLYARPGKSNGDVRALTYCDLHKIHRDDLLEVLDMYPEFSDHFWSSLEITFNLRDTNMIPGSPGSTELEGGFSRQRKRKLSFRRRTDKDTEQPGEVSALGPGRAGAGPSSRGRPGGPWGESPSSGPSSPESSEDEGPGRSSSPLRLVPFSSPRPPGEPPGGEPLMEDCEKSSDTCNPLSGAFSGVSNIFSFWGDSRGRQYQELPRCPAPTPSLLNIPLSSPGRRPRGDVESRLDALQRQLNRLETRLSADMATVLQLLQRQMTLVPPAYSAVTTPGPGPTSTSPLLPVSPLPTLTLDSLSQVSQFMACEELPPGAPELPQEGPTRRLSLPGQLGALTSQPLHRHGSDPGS

Compound | hERG current change (%, negative = inhibition) at 10uM
O=C(c1ccccc1)N1CCN(CCc2ccccn2)CC1 | 8.41%
CSCCC(NC(=O)c1ccc(Cl)cc1Cl)C(=O)NNC(=O)c1csc(N2CCOCC2)n1 (centres unmarked) | -56.8%
COc1ccc(-c2ccc(OC)cc2)cc1 | 7.51%
Cc1cccc(N(Cc2ccccc2)C(=O)c2ccc(C)c(S(=O)(=O)N3CCOCC3)c2)c1 | -17.6%
COCCn1c(C)cc(C2=NNC(=Nc3ccc(OC)cc3)SC2)c1C | 1.3%
COc1ccc(C(CNC(=O)c2oc3ccc(C)cc3c2C)N2CCCCC2)cc1 (centres unmarked) | 6.26%
COc1ccc([C@H]2CC(=O)C=C(c3cccc(Br)c3)C2)cc1 | -1.14%
O=c1[nH]c(=O)n(Cc2ccco2)c(O)c1C=NCCCn1ccnc1 | 16.3%
O=C(Nc1cccnc1)c1cc(F)c(F)cc1Cl | 19.7%
O=C(CC1C(=O)NCCN1Cc1cccc(Oc2ccccc2)c1)NCCc1cscn1 (centres unmarked) | 8.01%
O=C(CN(C(=O)c1csnn1)c1cccc2ccccc12)NCc1ccccc1 | 0.271%
CCN(CC)S(=O)(=O)c1ccc(Oc2cccc(C(C)=O)c2)nc1 | -65.5%
O=C(Nc1cccc(Cl)c1)N1CCCC1 | 5.7%
CCCCNc1nc2ccccc2n1CC(=O)Nc1ccc2c(c1)OCCO2 | -10.2%
O=C(CN(c1ccccc1)S(=O)(=O)c1ccc(Cl)cc1)Nc1ccccc1C(=O)N1CCCC1 | -54.2%
COc1cc(NC(=O)C2CC(c3cccc(Br)c3)=NO2)cc(OC)c1OC (centres unmarked) | -11.6%
O=C(Nc1nnc(S(=O)(=O)N2CCOCC2)s1)c1ccccc1Br | 4.05%
COc1ccc(CCNC(=O)c2ccc3c(c2)SC2=NS(=O)(=O)CCN23)cc1 | -60.4%
COc1cccc(-c2ccc(NC(=O)C3CCCN(Cc4cnn(C(C)C)c4)C3)cc2)c1 (centres unmarked) | -79.7%
Cc1nc2cc(C(=O)NCCN3CCOCC3)ccc2n1-c1ccc(F)cc1F | -3.86%
CCCN(CCC)Cc1c(C(=O)N/N=C/c2ccncc2)nnn1-c1nonc1N | -64.1%
Cc1ccc(N2C(=O)C(Cl)=C(N3CCOCC3)C2=O)c(C)c1 | 14.6%
CCN(CC)CCCNC(=O)c1c(O)c2ccccc2n(Cc2ccccc2)c1=O.Cl | -63.8%
COc1ccc(CCNC(=O)COC(=O)C2COc3ccccc3O2)cc1 (centres unmarked) | -0.23%
CN(C)CCCn1c(=O)n(Cc2ccccc2)c(=O)c2c3c(sc21)CCCCC3 | -58.9%
COc1ccc(/C=C/C(=O)NCCNC(=O)c2ccccc2)cc1OC | -8.61%

Compound | hERG current change (%, negative = inhibition) at 10uM
COc1ccc(S(=O)(=O)N2CCOCC2)cc1NC(=O)COc1ccccc1 | -40.5%
O=C(Cn1nc(-c2cccc(Cl)c2)ccc1=O)Nc1ccccc1Br | 10.7%
CCOc1cc(C(=O)NCc2ccc(F)cc2)ccc1OCC(=O)N1CCCCC1 | -37.5%
O=[N+]([O-])c1cccc(CN2CCN(c3ncccn3)CC2)c1 | -1.26%
Cc1ccc(S(=O)(=O)c2cnc(-c3ccccc3)nc2N2CCCCC2)cc1 | 25.7%
COc1ccc(C)cc1N/C(N)=N/c1nc(C)cc(C)n1 | -74.4%
COc1ccc2nc(N3CCCC3)[nH]c2c1.Cl | -15.7%
Cn1cc(CN2CCCC(C(=O)c3cc(F)ccc3F)C2)c2ccccc21 (centres unmarked) | -31.1%
COCCN(Cc1cn(C)nc1-c1ccccc1F)C(C)C | 15.5%
CCC(C)NCCCOc1ccc(Cl)cc1C(C)(C)C.O=C(O)C(=O)O (centres unmarked) | -8.48%
COc1ccc(NC(=O)CN2C(=O)NC3(CCCC3)C2=O)cc1 | 13.7%
COc1cccc(NC(=O)CC(c2ccc(OC(C)C)cc2)c2ccccc2OC)c1 (centres unmarked) | 1.26%
CCN(CC)c1ccc(Nc2nc(N3CCOCC3)c3ccccc3n2)cc1 | -71.8%
CCOC(=O)N1CCN(c2c(N3CCN(c4ccc(OC)cc4)CC3)c(=O)c2=O)CC1 | -46.6%
Cc1ccc2cc(C(c3nnnn3C3CCCC3)N(Cc3cccnc3)Cc3ccco3)c(=O)[nH]c2c1 (centres unmarked) | -77.8%
Cc1ccc(C(=O)N2CCN(c3ccccn3)CC2)cc1Cl | -3.65%
Cc1cc2c(C)nc(N/N=C/c3ccccc3)nc2o1 | -27.6%
COc1ccc([N+](=O)[O-])cc1NC(=O)C(C)Sc1nc(C)c(C)c(C)n1 (centres unmarked) | -44.4%
CN(c1ccc(C(=O)N2CCOCC2)cc1)S(=O)(=O)c1cccs1 | 29%
O=C(CN1CCCCC1)N1CCc2ccccc21 | -6%
CC1(C)Cc2c(sc3nc(-c4cccs4)n(N)c(=O)c23)CO1 | -22.5%
COc1ccc(/C=C2\SC(=S)N(CCCC(=O)NC3CCCC3)C2=O)cc1OC | -12.2%
CCOc1ccc(NC(=O)C2CCCN(c3nn4c(=O)cc(C)nc4s3)C2)cc1 (centres unmarked) | -7.14%
COc1ccc(N(CC(=O)N2CCN(c3ccc(Cl)cc3)CC2)S(=O)(=O)c2c(C)n[nH]c2C)cc1 | -10.1%
COc1ccc(N2CCN(C(CNC(=O)OCc3ccccc3)c3ccco3)CC2)cc1 (centres unmarked) | -27.4%
CCn1cc(C(=O)N2CCc3ccccc3C2)c(=O)c2cc(S(=O)(=O)N3CCCCC3)ccc21 | -40.7%

Compound | hERG current change (%, negative = inhibition) at 10uM
CCOc1ccc(NC(=O)CN(C)C(=O)Cc2ccsc2)cc1OCC | -11.2%
Cc1onc(-c2c(Cl)cccc2Cl)c1C(=O)NCc1cccs1 | -9.65%
CCC(c1nnnn1Cc1cccs1)N1CCN(C(=O)c2ccco2)CC1 (centres unmarked) | -36.5%
COc1cc(CN2CCN(c3cccc(C)c3C)CC2)cc(OC)c1O | -45.4%
CN(C)CCCn1c(=O)n(Cc2ccco2)c(=O)c2c3c(sc21)CCCCC3 | -71.1%
O=C(O)c1n[nH]c2ccccc12 | -4.09%
CCN(CC)S(=O)(=O)c1cccc(-c2nnc(SCC(N)=O)n2N)c1 | -28.9%
OCCOCCn1c(C(CO)Nc2nc(-c3ccc(F)cc3)cs2)nc2ccccc21 (centres unmarked) | -29.4%
COC(C(=O)N/N=C(\C)CC(=O)Nc1ccc(Cl)cc1C)c1ccccc1 (centres unmarked) | -10.5%
C=CCCN(Cc1ccccc1)S(=O)(=O)c1ccccc1Br | 3.42%
COc1cc(C(=O)N2CCN(C(=O)C3CC3)CC2)cc(OC)c1OC | 3.78%
CC1CCN(C(=O)C2CCN(c3nnc(-n4cccc4)s3)CC2)CC1 | -12.1%
COc1ccccc1-c1ccc(Nc2ccc(C(=O)N3CCOCC3)cc2)nn1 | -20.1%
Cn1cc(C(=O)c2ccc(F)cc2)cc1-c1nc2ccccc2n1C | -50.5%
COc1cccc(N2C(=O)C3CCCN3C2c2ccc(Cl)cc2)c1 (centres unmarked) | -1.05%
CSc1nc(NCC(C)O)c2c3c(sc2n1)CN(C)CC3 (centres unmarked) | -42%
Cc1ccc(Cn2c(=N)c(C#N)cc3c(=O)n4cccc(C)c4nc32)cc1 | -13%
COc1cc(CNCC(C)C)c(Br)cc1OCC(=O)NCc1ccccc1 | -10.7%
NC(=O)c1ccc2c(c1)OCCO2 | 6.04%
CCN1CCCC1CNCc1cc(OC)c(OC)c(OC)c1.Cl (centres unmarked) | 1.63%
CCOC(=O)Cn1c(=O)oc2cc(S(=O)(=O)N3CCn4c3nc3ccccc34)ccc21 | -56.3%
CC(=O)N1CCN(c2ccccc2NC(=O)c2ccc(-c3cccc([N+](=O)[O-])c3)o2)CC1 | -75.4%
CCCOc1cccc(C2C(C(=O)c3cc4ccccc4o3)=C(O)C(=O)N2c2cc(C)on2)c1 (centres unmarked) | -7.72%
Cc1ccc(CN2CCN(C3CCCC3)C(CCO)C2)s1 (centres unmarked) | -22.4%
Cn1nccc1C(=O)N1CCc2c([nH]c3ccccc23)C1c1ccc(F)cc1 (centres unmarked) | -19.4%
O=C(Nc1ccc(Cl)cc1)N1CCCN(Cc2ccc(F)cc2)C1 | -75.4%

Compound | hERG current change (%, negative = inhibition) at 10uM
Cc1ccc(S(=O)(=O)Oc2ccc(/C=N/NC(=O)c3c(Cl)cnn3C)cc2)cc1 | -8.14%
CC(NC(=O)c1cccc(N(C)C)c1)c1ccc(-n2ccnc2)cc1 (centres unmarked) | -68.3%
CN1CCCC(CC2Oc3ccccc3Sc3ccccc32)C1.O=C(O)C(=O)O (centres unmarked) | -67%
O=C(Cn1cc(C(F)(F)F)ccc1=O)N/N=C/c1ccccc1O | -7.65%
Cc1ccc(/C=N/N2CCN(Cc3cccc4ccccc34)CC2)s1 | -3.05%
COCCN(Cc1cc2cc3c(cc2nc1Cl)OCO3)C(C)=O | 3.81%
CC(=O)N1CCN(Cc2nc(C(c3ccccc3)c3ccccc3)no2)CC1 | 10.8%
COC(=O)C(Cc1c[nH]c2ccccc12)NC(=O)c1cncc(Br)c1 (centres unmarked) | 1.85%
O=C(c1ccc(CSCc2ccccc2F)o1)N1CCN(c2ccc(N3CCOCC3)nn2)CC1 | -66.7%
Cn1ncc(C#N)c1NC(=O)C1CC(c2ccc(Cl)c(Cl)c2)=NO1 (centres unmarked) | -9.94%
CN(c1ccc(OC(=O)CC2OC(=O)c3ccccc32)cc1)S(=O)(=O)c1ccccc1 (centres unmarked) | -8.52%
c1ccc2cc(OCCN3CCCC3)ccc2c1 | -33.1%
O=c1c2ccccc2nc(-c2ccc(-c3ccccc3)cc2)n1-c1ccncc1 | -42.9%
CC1CCN(CCCCOc2ccccc2F)CC1.O=C(O)C(=O)O | -13.3%
O=S(=O)(Nc1ccc(-n2cnnn2)cc1)c1ccc(Cl)cc1 | -18.2%
Brc1ccc(-c2nnc(-c3ccccc3)c(N3CCSCC3)n2)cc1 | 4.62%
COc1ccc(NC(=O)c2cc(S(=O)(=O)N(C)C)ccc2N2CCCC2)cc1Cl | 12.7%
CCOc1ccc(C(=O)Nc2ccc(N3CCCC3)cc2)cc1 | 3.89%
Cc1[nH]c2ccccc2c1CN1CCC(CO)(Cc2ccccc2)CC1 | -47.6%
O=C(NCc1ccccc1)C(=O)NCC1OCCN1S(=O)(=O)c1ccc2c(c1)OCCO2 (centres unmarked) | -3.14%
Cn1cc(CN2CCC(n3nccc3NC(=O)CCc3ccccc3)CC2)cn1 | 16%
Cc1nnc(SCC(=O)OC2CC(C)CCC2C(C)C)[nH]c1=O (centres unmarked) | 11.1%
CC(C)CC1(C)N=C(c2ccccc2)C(=S)N1 (centres unmarked) | 8.32%
